# Reference: PubChem BioAssay
# Values joined by “and” are separate entries in the source; they are usually repeats but may differ in a detail not shown here. Equal entries are not always repeated. Active and inactive are the calls of the source.
# Tests used:
# [1] = optical density shifts of acrAB sulA E. coli – strain DRC41, OD650, 48 h, E. coli filamentation inducer project, primary screen (AID 1152); details: higher = more signal, called active from +8 up or from −8 down;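 note: E. coli MC1000 strain DRC41 lacking acrAB efflux pump and sulA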
# [2] = probe aLefty1 binding on compound microarray – biochemical, small-molecule microarray, 635/667 nm fluorescence, primary screen (AID 1153); details: higher = more signal;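 note: score merges spot fluorescence with signal-to-noise ratio from the scanned slide images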
# [3] = plasmodial surface anion channel blockers, osmotic lysis – cell-based, P. falciparum Indochina, OD700, 1 h, primary screen (AID 1154); details: P. falciparum Indochina infected RBC osmotic lysis, higher = more signal, called active from +8 up or from −8 down
# [4] = plasmodial surface anion channel blockers, osmotic lysis – cell-based, P. falciparum Indochina, OD700, 2 h, primary screen (AID 1155);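 note: lysis reports solute entry through the parasite surface anion channel PSAC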; details: P. falciparum Indochina infected erythrocytes, higher = more signal, called active from +8 up or from −8 down
# [5] = changes in parasitized red cell lysis, either direction – P. falciparum Indochina, OD700, 3 h, PSAC antagonist project, primary screen (AID 1156); details: P. falciparum-infected erythrocytes, osmotic lysis, higher = more signal, called active from +8 up or from −8 down
# [6] = plasmodial surface anion channel blockers, osmotic lysis – cell-based, P. falciparum Indochina, OD700, 18 h, primary screen (AID 1157); details: P. falciparum Indochina infected erythrocytes, osmotic lysis OD700, 18 h; higher = more signal, called active from +8 up or from −8 down
# [7] = S6 kinase pathway phospho-S6 level changes – cell-based, A549, cytoblot, luminescence, serum-stimulated, primary screen (AID 1158); details: 5 h, higher = more signal;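 note: serum-stimulated A549 lung adenocarcinoma cells; signal is phosphorylated S6 detected by cytoblot immunostaining with HRP secondary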
# [8] = molecular target: NADPH oxidase 2 (Homo sapiens) (UniProt P04839); experiment: compounds shifting NOX2 Amplex Red fluorescence – cell-based, HEK293-NOX2, PMA-stimulated, NOX inhibitor project, primary screen (AID 1159); details: 45 min, higher = more signal, called active from +8 up or from −8 down; note: test concentration not given here
# [9] = molecular target: NADPH oxidase 4 (Homo sapiens) (UniProt Q9NPH5); experiment: compounds shifting NOX4 Amplex Red fluorescence – cell-based, HEK293-NOX4, tetracycline-induced, NOX inhibitor project, primary screen (AID 1160); details: HEK293-NOX4, Amplex Red H2O2 fluorescence, 45 min; higher = more signal, called active from +8 up or from −8 down
# [10] = molecular target: NADPH oxidase 5 (Homo sapiens) (UniProt Q96PH1); experiment: compounds shifting NOX5 Amplex Red fluorescence – cell-based, HEK293-NOX5, NOX inhibitor project, primary screen (AID 1161); details: HEK293-NOX5, ionomycin, 45 min, higher = more signal
# [11] = compound effects on lung adenocarcinoma cell viability – A549, calcein-AM fluorescence, 48 h, basal, profiling panel (AID 1162); details: higher = more signal; note: test concentration not given here
# [12] = compound effects on differentiated 3T3-L1 adipocyte viability – cell-based, 3T3-L1 adipocytes, calcein-AM fluorescence, 48 h, basal, profiling panel (AID 1163); details: 3T3-L1 adipocytes viability, higher = more signal; note: test concentration not given here
# [13] = compound effects on hepatocellular carcinoma cell viability – HepG2, calcein-AM fluorescence, 48 h, basal, profiling panel (AID 1164); details: higher = more signal; note: test concentration not given here
# [14] = compound effects on multiple myeloma cell viability – MM1S, calcein-AM fluorescence, 48 h, basal, profiling panel (AID 1165); details: higher = more signal;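 note: viability of MM1S multiple myeloma cells under basal unstimulated conditions; test concentration not given here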
# [15] = calcein-AM signal in unstimulated myeloma cells – cell-based, calcein-AM fluorescence, 48 h, PK04 Diversity Set, profiling panel (AID 1166); details: RPMI8226 myeloma viability, higher = more signal;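 note: cells grown under basal conditions without added stimulus; test concentration not given here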
# [16] = JC-1 mitochondrial signal, unstimulated HepG2 cells – cell-based, JC-1 fluorescence, 24 h, 100 nL compound, profiling panel (AID 1167); details: HepG2 mitochondrial potential, higher = more signal; note: test concentration not given here
# [17] = JC-1 mitochondrial signal, unstimulated adipocytes – cell-based, JC-1 fluorescence, 3T3-L1 adipocytes, 24 h, 100 nL compound, profiling panel (AID 1168); details: JC-1 mitochondrial fluorescence, higher = more signal, called active from +8 up or from −8 down; note: test concentration not given here
# [18] = JC-1 mitochondrial signal, unstimulated myeloma cells – cell-based, JC-1 fluorescence, RPMI8226, 24 h, 100 nL compound, profiling panel (AID 1169); details: JC-1 mitochondrial potential fluorescence, higher = more signal; note: test concentration not given here
# [19] = JC-1 mitochondrial signal, unstimulated MM1S myeloma – cell-based, JC-1 fluorescence, 24 h, 100 nL compound, profiling panel (AID 1170); details: MM1S mitochondrial potential, higher = more signal; note: test concentration not given here
# [20] = resazurin metabolic signal in A549 cells – cell-based, resazurin fluorescence, 24 h, PK04 Diversity Set, profiling panel (AID 1171); details: A549 viability, higher = more signal, called active from +8 up or from −8 down; note: test concentration not given here
# Chain of NADPH oxidase 5 (Homo sapiens) (Q96PH1 whole entry, looked up): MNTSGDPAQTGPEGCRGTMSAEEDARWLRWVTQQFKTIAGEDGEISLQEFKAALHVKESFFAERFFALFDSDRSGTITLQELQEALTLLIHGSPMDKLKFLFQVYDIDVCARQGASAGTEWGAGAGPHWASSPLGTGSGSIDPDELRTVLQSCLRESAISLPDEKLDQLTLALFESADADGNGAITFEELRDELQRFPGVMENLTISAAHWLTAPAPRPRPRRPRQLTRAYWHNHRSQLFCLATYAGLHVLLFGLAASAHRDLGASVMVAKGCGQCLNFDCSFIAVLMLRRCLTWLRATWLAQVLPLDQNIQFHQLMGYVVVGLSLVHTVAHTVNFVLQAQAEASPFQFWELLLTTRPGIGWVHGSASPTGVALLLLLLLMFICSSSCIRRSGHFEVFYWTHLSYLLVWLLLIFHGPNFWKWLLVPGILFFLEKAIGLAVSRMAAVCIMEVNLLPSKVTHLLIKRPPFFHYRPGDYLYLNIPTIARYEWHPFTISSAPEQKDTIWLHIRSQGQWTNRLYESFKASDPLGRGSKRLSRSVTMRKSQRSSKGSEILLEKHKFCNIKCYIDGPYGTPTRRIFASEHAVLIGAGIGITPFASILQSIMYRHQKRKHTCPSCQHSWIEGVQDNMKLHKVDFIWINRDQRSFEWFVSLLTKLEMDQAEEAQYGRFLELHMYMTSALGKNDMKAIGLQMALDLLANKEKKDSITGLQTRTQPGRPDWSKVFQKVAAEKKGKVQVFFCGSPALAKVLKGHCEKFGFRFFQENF
# Chain of NADPH oxidase 2 (Homo sapiens) (P04839 whole entry, looked up): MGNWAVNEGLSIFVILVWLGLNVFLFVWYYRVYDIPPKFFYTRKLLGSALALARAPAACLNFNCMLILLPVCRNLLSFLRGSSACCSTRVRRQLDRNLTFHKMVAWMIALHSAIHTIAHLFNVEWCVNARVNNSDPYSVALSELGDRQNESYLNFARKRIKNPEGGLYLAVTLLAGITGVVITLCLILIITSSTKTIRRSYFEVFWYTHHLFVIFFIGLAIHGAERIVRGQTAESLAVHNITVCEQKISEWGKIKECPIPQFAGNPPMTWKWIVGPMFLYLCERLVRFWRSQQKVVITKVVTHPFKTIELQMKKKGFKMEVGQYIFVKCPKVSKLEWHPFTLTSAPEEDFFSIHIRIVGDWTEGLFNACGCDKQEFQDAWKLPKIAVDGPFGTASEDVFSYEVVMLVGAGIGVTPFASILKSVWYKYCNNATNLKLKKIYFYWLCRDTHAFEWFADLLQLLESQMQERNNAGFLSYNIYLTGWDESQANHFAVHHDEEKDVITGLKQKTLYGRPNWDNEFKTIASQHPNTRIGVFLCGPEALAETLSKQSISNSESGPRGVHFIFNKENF
# Chain of NADPH oxidase 4 (Homo sapiens) (Q9NPH5 whole entry, looked up): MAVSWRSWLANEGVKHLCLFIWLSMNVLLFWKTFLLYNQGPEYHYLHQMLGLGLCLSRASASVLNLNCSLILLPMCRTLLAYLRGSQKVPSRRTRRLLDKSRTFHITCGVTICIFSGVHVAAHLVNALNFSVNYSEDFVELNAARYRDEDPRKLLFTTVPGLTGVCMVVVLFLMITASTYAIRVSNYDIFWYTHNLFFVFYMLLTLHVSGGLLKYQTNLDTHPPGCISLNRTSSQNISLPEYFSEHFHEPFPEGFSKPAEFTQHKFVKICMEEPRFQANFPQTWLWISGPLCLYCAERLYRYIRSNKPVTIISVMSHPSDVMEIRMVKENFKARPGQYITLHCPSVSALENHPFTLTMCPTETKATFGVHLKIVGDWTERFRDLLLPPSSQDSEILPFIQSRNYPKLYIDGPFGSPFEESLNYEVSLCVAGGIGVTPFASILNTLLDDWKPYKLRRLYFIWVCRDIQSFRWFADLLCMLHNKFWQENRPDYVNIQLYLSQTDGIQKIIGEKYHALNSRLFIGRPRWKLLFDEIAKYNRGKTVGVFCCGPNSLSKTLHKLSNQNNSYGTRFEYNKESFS
Structure (SMILES),z-score [1],composite z-score [2],z-score [3],z-score [4],z-score [5],z-score [6],z-score [7],z-score [8],z-score [9],z-score [10],z-score [11],z-score [12],z-score [13],z-score [14],z-score [15],z-score [16],z-score [17],z-score [18],z-score [19],z-score [20]
C=CCN(C(=O)C1N(c2c(Cl)cccc2CO)C(=O)C2C(C(=O)O)C3C=CC21O3)C(C)(C)C (stereo not given),1.66 (inactive) and 1.99 (inactive),-0.945 and -0.0547,1.77 (inactive) and -0.973 (inactive),0.821 (inactive) and -1.1 (inactive),1.03 (inactive) and -0.229 (inactive),0.604 (inactive) and -1.54 (inactive),0.442 and 1.04,0.961 (inactive) and 0.116 (inactive),-0.288 (inactive) and -0.645 (inactive),0.788 and -0.335,-0.875 and 0.96,0.766 and -0.202,0.613 and 1.78,0.64 and 1.54,-0.224 and -0.394,-0.536 and 0.627,-1.27 (inactive) and 1.46 (inactive),-0.153 and 0.828,0.0478 and 1.11,-0.289 (inactive) and 0.361 (inactive)
C=C[C@@H](OC)[C@H](O)c1ccc(O)c(F)c1,0.0737 (inactive) and 1.88 (inactive),-0.284 and -0.196,0.268 (inactive) and -0.347 (inactive),-0.132 (inactive) and -0.266 (inactive),-0.387 (inactive) and -0.924 (inactive),0.426 (inactive) and -1.02 (inactive),-0.422 and 1.68,0.203 (inactive) and -0.689 (inactive),-1.69 (inactive) and -0.842 (inactive),-1.64 and -1.95,0.29 and -0.115,-0.625 and 0.478,-0.232 and 0.531,0.204 and 0.115,0.296 and 1.08,-0.242 and 0.559,0.0698 (inactive) and -0.132 (inactive),0.498 and -0.363,0.724 and -0.819,-0.0191 (inactive) and -0.71 (inactive)
C=C[C@@H](OC)[C@H](O)c1ccc(OCCO)cc1,-0.368 (inactive) and 2.73 (inactive),-0.0984 and -0.53,-0.167 (inactive) and 1.57 (inactive),0.139 (inactive) and -0.317 (inactive),-0.123 (inactive) and -0.29 (inactive),0.278 (inactive) and -0.993 (inactive),-0.424 and 2.8,-0.394 (inactive) and -0.426 (inactive),-0.164 (inactive) and -0.249 (inactive),-0.743 and -1.57,0.143 and 0.72,-0.434 and 0.971,0.124 and 0.628,0.663 and 0.916,-0.486 and 0.64,-0.244 and 0.904,0.36 (inactive) and -1.97 (inactive),-0.982 and -0.69,0.88 and -1.28,-0.133 (inactive) and -0.135 (inactive)
C=CCN(CCCCC)C(=O)C1N(C(C)(C)CO)C(=O)C2C(C(=O)O)C3C=CC21O3 (stereo not given),-0.548 (inactive) and -0.511 (inactive),-0.717 and -0.18,-0.632 (inactive) and -0.588 (inactive),-0.042 (inactive) and -0.318 (inactive),-0.694 (inactive) and -1.04 (inactive),-0.281 (inactive) and -0.646 (inactive),0.0495 and 2.08,1.02 (inactive) and 0.298 (inactive),-0.188 (inactive) and -0.0857 (inactive),0.101 and 0.407,-0.777 and -0.44,-0.472 and -0.0106,0.174 and -0.209,0.369 and -0.0102,-0.187 and -0.148,-0.66 and -1.15,0.044 (inactive) and -0.845 (inactive),0.776 and 0.876,0.861 and 0.681,0.0106 (inactive) and -0.0941 (inactive)
C#CCN1C(/C=C/c2ccccc2)C(=O)OC[C@H]1c1ccccc1 (stereo not given in full),1.75 (inactive) and 0.239 (inactive),-0.021 and -0.0536,4.02 (inactive) and 1.57 (inactive),0.277 (inactive) and 0.538 (inactive),0.244 (inactive) and 0.713 (inactive),-0.947 (inactive) and 0.377 (inactive),4.14 and -0.153,0.353 (inactive) and 1.86 (inactive),0.0869 (inactive) and 0.344 (inactive),0.189 and 0.518,-0.002 and -0.112,1.74 and 0.227,-0.0288 and -0.167,-0.0906 and -0.0281,-0.712 and -1.8,1.04 and 0.221,1.37 (inactive) and 0.0383 (inactive),-0.749 and 0.481,-0.328 and -1.12,-0.925 (inactive) and 1.15 (inactive)
CCOC(=O)NN=C1C[C@@H](O)[C@@H](O)[C@@H]2[C@@H]3C(=O)N(Cc4ccc5c(c4)OCO5)C(=O)[C@@H]3CC[C@@H]12,0.806 (inactive),-0.14,6.5 (inactive),1.29 (inactive),1.34 (inactive),0.574 (inactive),-0.403,-0.00897 (inactive),0.786 (inactive),0.175,1.24,-0.54,0.32,0.511,0.466,0.598,1.11 (inactive),0.612,-1.25,0.0533 (inactive)
COC(=O)[C@@]1(Cc2ccc(F)cc2)[C@H]2c3cc(C(=O)N4CCCC4)n(Cc4c(CO)[nH]cc(C)c4=O)c3C[C@H]2CN1C(=O)c1ccccc1,-1.7 (inactive) and -1.76 (inactive),1.63 and 0.0811,1.02 (inactive) and 1.15 (inactive),0.148 (inactive) and 0.543 (inactive),0.63 (inactive) and 0.306 (inactive),0.398 (inactive) and 0.57 (inactive),-0.52 and -0.213,0.636 (inactive) and 0.617 (inactive),-1.58 (inactive) and -0.346 (inactive),-2.05 and -0.222,-1.51 and -0.994,0.284 and -0.41,-0.272 and -0.426,-1.2 and -0.26,-1.34 and -0.473,1.07 and 0.498,-0.217 (inactive) and -1.18 (inactive),-0.409 and 0.893,0.1 and 0.277,-0.133 (inactive) and 2.11 (inactive)
